Screening data deposited in PubChem BioAssay by National Center for Advancing Translational Sciences (NCATS).
This is a sample that favours compounds with a hit; in the whole collection about 21% have one here.
TDP1 cell noCPT: qHTS for Inhibitors of human tyrosyl-DNA phosphodiesterase 1 (TDP1): qHTS in cells in absence of CPT; 15% of 420,000 active; Potency, µM (highest dose often 46.2 µM), for the others: at the top dose activity change, negative = growth inhibition, most hits filed as inhibitors; DT40 Tdp1-/- hTDP1 cells, no CPT, ATP luminescence, 48 h; further: potency means the concentration at half of the fitted maximal effect; nearly all actives have a fitted effect of over 55% in size
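Growth of hTDP1-complemented DT40 Tdp1-knockout cells is measured by ATP luminescence after at least 48 hr compound exposure at 37 °C, with DMSO substituting for the 20 nM CPT used in the parallel screen.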
ELG1 repair inh: ELG1-dependent DNA repair inhibition. HEK293T ELG1-luciferase reporter, luminescence, 16 h; DNA damage induced by 5-fluorouridine. Potency, µM (top dose mostly 46.1 µM), for the others: at the highest dose activity change, negative = inhibition, usual class: inhibitors. 2.3% of 330,000 active. AID 504467; further: potency means the concentration at half of the fitted maximal effect; nearly all actives have a fitted effect of over 55% in size
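Quantitative HTS, concentration-response format. 2,000 cells/well co-treated with 5-fluorouridine and compound, 16 hr in 5% CO2 at 37 °C; ONE-Glo luminescence read after 30 min.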
TDP1 cell CPT: growth inhibition of DT40 Tdp1-/-;hTDP1 cells with camptothecin (screen for TDP1 inhibitors) | 12% of 420,000 active | Potency, µM (series often up to 46.2 µM), for inactives: at the top dose activity change, negative = growth inhibition, actives largely listed as inhibitors | AID 686979 | chicken DT40 Tdp1-/-;hTDP1 cells + 20 nM CPT, ATP luminescence, 48 h; further: potency means the concentration at half of the fitted maximal effect; nearly all actives have a fitted effect of over 55% in size
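Chicken DT40 Tdp1-/- cells complemented with human TDP1, 400 cells/well, exposed to compounds plus 20 nM camptothecin for at least 48 h at 37 C; viability read as ATP content by CellTiter-Glo luminescence.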
VP16 counter: Gal4-VP16 reporter inhibition counter-screen. Drosophila S2 Gal4-VP16 UAS-luciferase, luminescence, 20 h. Potency, µM (series often up to 53.6 µM), for inactives: top-dose activity, negative = inhibition, actives largely listed as inhibitors. 3.5% of 310,000 active. AID 2546;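 further: Gal4-VP16 expression switched on by copper sulfate through the metallothionein promoter; potency means the concentration at half of the fitted maximal effect; nearly all actives have a fitted effect of over 50% in size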
IL1B secr inh: blocks inflammasome-driven IL-1 beta release. 4.7% of 360,000 active. activity change, % at 57.5 µM. AID 743279. THP-1 LPS/ATP IL-1B secretion, AlphaLISA, 16 h; active compounds read low; in the data active means activity change below about -50%; inconclusive means mostly about -30% to -49%
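Secreted IL-1B measured by AlphaLISA bead assay after 16 h compound exposure of THP-1 cells; compounds (final up to 57.5 uM) added 1 h before LPS (250 ng/mL) and ATP (1.25 mM) stimulation; lower signal means less secretion.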
RORgamma inh: blocks mouse ROR gamma transcriptional activity; Drosophila S2 Gal4-RORgamma UAS-luciferase reporter, 20 h; 5.4% of 310,000 active; Potency, µM (doses to about 53.6 µM), inactives show top-dose activity change, negative = inhibition, usual class: inhibitors; further: potency means the concentration at half of the fitted maximal effect; nearly all actives have a fitted effect of over 60% in size
Target sequence (P51450 whole entry, looked up, the tested form may be a part): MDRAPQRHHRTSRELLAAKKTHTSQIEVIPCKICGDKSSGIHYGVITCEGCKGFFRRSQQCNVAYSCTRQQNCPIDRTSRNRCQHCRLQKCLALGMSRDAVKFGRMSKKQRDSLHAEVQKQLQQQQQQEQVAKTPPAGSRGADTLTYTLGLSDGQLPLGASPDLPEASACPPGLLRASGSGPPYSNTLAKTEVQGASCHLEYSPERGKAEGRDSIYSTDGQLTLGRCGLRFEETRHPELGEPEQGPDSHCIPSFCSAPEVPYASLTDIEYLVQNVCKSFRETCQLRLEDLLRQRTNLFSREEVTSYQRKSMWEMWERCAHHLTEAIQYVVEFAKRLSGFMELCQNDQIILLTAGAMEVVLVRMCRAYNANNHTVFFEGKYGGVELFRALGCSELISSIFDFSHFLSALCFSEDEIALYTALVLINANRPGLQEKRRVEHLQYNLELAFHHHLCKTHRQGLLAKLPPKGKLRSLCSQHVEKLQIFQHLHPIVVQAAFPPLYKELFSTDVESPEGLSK
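Stable Schneider cell line, Gal4 DNA-binding domain fused to ROR gamma, UAS-luciferase. Cmpd 1 hr RT → CuSO4 700 uM final → 20 hr RT → luciferase reagent 10 min → luminescence.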
* = called active by the depositor. Unless noted, the call rests on the fitted dose curve; in most records, active means well fitted curve in the direction sought with a large enough effect; inconclusive means small, poorly fitted or top-dose-only effect, or another doubt; inactive means no such curve, though single readings can be large; an effect the other way counts as inactive or inconclusive. On the % scale 0 is the no-effect control and ±100 the full control effect.

For CC(=O)[C@H]1CCC2C3CC=C4C[C@@H](O)CC[C@]4(C)C3CC[C@@]21C (stereo partly drawn) the results were TDP1 cell noCPT inconclusive, ELG1 repair inh -18%, TDP1 cell CPT 18µM* and IL1B secr inh 17.
For COC(=O)c1ccccc1NC(=O)CSc1nc(C)c(Cl)c(C)c1C#N the results were TDP1 cell noCPT -25% and TDP1 cell CPT -18%.
C[C@H](CO)N1C[C@H](C)[C@@H](CN(C)Cc2cccnc2)Oc2cc(-c3cccnc3)ccc2S1(=O)=O was read as TDP1 cell noCPT -28%, TDP1 cell CPT -20% and IL1B secr inh -21.
Screening COc1ccc(NC(=O)N(C)C[C@H]2Oc3ccc(NS(=O)(=O)c4c(C)noc4C)cc3C(=O)N([C@H](C)CO)C[C@@H]2C)cc1 returned TDP1 cell noCPT 12%, ELG1 repair inh 4%, TDP1 cell CPT -4% and IL1B secr inh 3.
Screening CCCCCCSc1ccc(-c2nc3ccc(Cl)cn3c2NC2CCCCC2)cc1 returned TDP1 cell noCPT inconclusive, ELG1 repair inh inconclusive, TDP1 cell CPT 26µM* and IL1B secr inh -2.
For CCCn1c(C2CCCN2c2nc(C)cs2)nc2cc(Cl)c(Cl)cc21 (stereo not drawn) the results were TDP1 cell noCPT inconclusive, ELG1 repair inh inconclusive, TDP1 cell CPT inconclusive, VP16 counter inconclusive, IL1B secr inh 1 and RORgamma inh inconclusive.
`O=C(N/N=C/c1ccc2ncccc2c1)c1cc(-c2cccs2)nc2ccccc12` gave TDP1 cell noCPT 3.3µM*, ELG1 repair inh inconclusive, TDP1 cell CPT 2.9µM*, VP16 counter -1%, IL1B secr inh 30 and RORgamma inh 11%.
COc1ccc(C(=O)c2ccccc2Cl)cc1 was read as TDP1 cell noCPT -27%, ELG1 repair inh -1%, TDP1 cell CPT -14%, VP16 counter 1%, IL1B secr inh 5 and RORgamma inh 16%.
Screening CCCOc1ccc(C(=O)NNC(=S)NC(=O)c2cccs2)cc1 returned TDP1 cell noCPT 18µM*, ELG1 repair inh inconclusive, TDP1 cell CPT 23µM*, VP16 counter 7.9µM*, IL1B secr inh 55 and RORgamma inh 8.9µM*.
Fc1ccccc1C1c2cccn2CCN1C(=S)Nc1cccc(Br)c1 (stereo not drawn) was read as TDP1 cell noCPT 16%, ELG1 repair inh inconclusive, TDP1 cell CPT -2%, VP16 counter inconclusive, IL1B secr inh 0 and RORgamma inh 13µM*.
`O=C(C1CCCCC1)N1C[C@H](O)[C@@H](n2cc(C3CC3)nn2)C[C@@H]1c1ccccc1` gave TDP1 cell noCPT 0%, TDP1 cell CPT -12% and IL1B secr inh 11.
For N#Cc1ccc(-c2ccc(F)cc2)nc1SCC(=O)Nc1sc2c(c1C#N)CCC2 the results were TDP1 cell noCPT -20%, ELG1 repair inh 6.5µM*, TDP1 cell CPT -28%, VP16 counter 10%, IL1B secr inh 56 and RORgamma inh -22%.
For Fc1ccc(C2CC(c3cccs3)=NN2C(=S)Nc2ccccc2)cc1 (stereo not drawn) the results were TDP1 cell noCPT inconclusive, ELG1 repair inh 13%, TDP1 cell CPT inconclusive, VP16 counter -11%, IL1B secr inh -13 and RORgamma inh 7.9µM*.
Screening CC(C)CC(=O)NC(=S)NNC(=O)c1ccc([N+](=O)[O-])cc1 returned TDP1 cell noCPT 15µM*, ELG1 repair inh -3%, TDP1 cell CPT 18µM*, VP16 counter 5.6µM*, IL1B secr inh 33 and RORgamma inh 4µM*.
`COc1ccc(C(CNC(=O)c2oc3ccc(Cl)cc3c2C)N2CCCCC2)cc1` (stereo not drawn) gave TDP1 cell noCPT 23µM*, ELG1 repair inh -8%, TDP1 cell CPT 16µM*, VP16 counter -3%, IL1B secr inh 0 and RORgamma inh -35%.
O=C(NC1CCCC1)C(c1ccsc1)N(C(=O)Cc1cccs1)c1ccccc1 (stereo not drawn) was read as TDP1 cell noCPT -18%, ELG1 repair inh 10%, TDP1 cell CPT -15%, VP16 counter -7%, IL1B secr inh -4 and RORgamma inh inconclusive.
`O=S1(=O)NC(C2CC2c2ccccc2)CCO1` (stereo not drawn) gave TDP1 cell noCPT -9%, ELG1 repair inh 14%, TDP1 cell CPT inconclusive, VP16 counter 4%, IL1B secr inh -8 and RORgamma inh -16%.
Screening COc1ccccc1CNC(=O)c1ccc2[nH]c(C)c(C)c2c1 returned TDP1 cell noCPT -12% and TDP1 cell CPT 9%.
O=C(CNC(=O)C(c1ccccc1)c1ccccc1)OCC(=O)c1cccc2ccccc12 was read as TDP1 cell noCPT 20µM* and TDP1 cell CPT inconclusive.
O=C(/C=C/c1ccc2c(c1)OCO2)c1ccco1 was read as TDP1 cell noCPT -27%, ELG1 repair inh inconclusive, TDP1 cell CPT -19%, VP16 counter inconclusive, IL1B secr inh -96* and RORgamma inh inconclusive.
For COC(=O)/C=C1/SC(=Nc2ccc(C)cc2C)NC1=O the results were TDP1 cell noCPT inconclusive, ELG1 repair inh -12%, TDP1 cell CPT -1%, VP16 counter 14%, IL1B secr inh -29 and RORgamma inh -6%.
C[C@@H]1CN([C@H](C)CO)C(=O)c2cc(NS(=O)(=O)c3cccs3)ccc2O[C@H]1CN(C)Cc1ccccc1 was read as TDP1 cell noCPT inconclusive, ELG1 repair inh 14%, TDP1 cell CPT inconclusive and IL1B secr inh -8.
For Cc1ccccc1-n1c(Cc2cccs2)n[nH]c1=S the results were TDP1 cell noCPT 3%, ELG1 repair inh 15%, TDP1 cell CPT -9%, VP16 counter inconclusive, IL1B secr inh -15 and RORgamma inh 1.4µM*.
O=[N+]([O-])c1ccc(NN=Cc2cc(Br)ccc2O)nc1 was read as TDP1 cell noCPT 1.3µM*, TDP1 cell CPT 2.6µM* and IL1B secr inh 105.
Screening Cc1ccc2occ(/C=N/NC(=O)c3ccccc3Br)c(=O)c2c1 returned TDP1 cell noCPT -28%, ELG1 repair inh -23%, TDP1 cell CPT inconclusive, VP16 counter -15%, IL1B secr inh -3 and RORgamma inh -21%.
For Cc1ccc(NC(=O)CCn2cnc3ccccc3c2=O)cc1 the results were TDP1 cell noCPT -3%, ELG1 repair inh -5%, TDP1 cell CPT -16%, VP16 counter 4%, IL1B secr inh -17 and RORgamma inh 5%.
For Cc1ccc(C)c(NC(=O)C(=O)NCCc2c[nH]c3ccccc23)c1 the results were TDP1 cell noCPT inconclusive, ELG1 repair inh -24%, TDP1 cell CPT -29%, VP16 counter -15%, IL1B secr inh -22 and RORgamma inh inconclusive.
